IL-1B inflam inh = blocks inflammasome-driven IL-1 beta release; THP-1 LPS/ATP IL-1B secretion, AlphaLISA, 16 h; hits give low values; activity change, % at 57.5 µM; 360,000 tested, 4.7% active; in the data active = activity change below about -50%; inconclusive = mostly about -30% to -49%; also: % is scaled to controls: 0 for no effect and ±100 for the full control effect
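THP-1 cells pretreated 1 hr with compounds (up to 57.5 uM final), then stimulated with LPS (250 ng/mL final) plus ATP (1.25 mM final); secreted IL-1B measured by AlphaLISA after 16 hr, decreased signal indicating inhibition.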
ATXN viability = reduces viability in counter-screen for ATXN expression inhibitors | AID 651635 | S2 cells (HEK-293 line with an ATXN2-luciferase reporter) viability, CellTiter-Fluor protease fluorescence, 24 h | Potency, µM (highest dose often 56.7 µM), hits mostly cytotoxic | 400,000 tested, 0.49% active; also: potency is read from the fitted curve at half-maximal effect; nearly all actives have a fitted effect of over 40% in size
ATXN2 expr inh = reduces ATXN2 reporter expression in HEK-293 cells; HEK-293 ATXN2-luciferase reporter, luminescence, 24 h; Potency, µM (top dose mostly 57 µM), for inactives: at the highest dose activity change, negative = inhibition, usual class: inhibitors; 360,000 tested, 0.72% active; AID 1745845; also: potency is read from the fitted curve at half-maximal effect; % is scaled to controls: 0 for no effect and ±100 for the full control effect; nearly all actives have a fitted effect of over 55% in size
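qHTS (up to 57 uM final) was run with 24 h compound exposure of reporter cells at 37 °C. Each well was multiplexed: SteadyGlo luminescence measured ATXN2-luciferase expression after a fluorogenic Gly-Phe-AFC viability readout (25 uM final).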
TGFb SMAD3 inh = inhibitors of TGF-b signaling; HepG2 CAGA-GFP TGF-b/SMAD3 reporter, GFP fluorescence, 18 h; TGF-beta stimulated, 500 pg/mL final; Potency, µM (series often up to 46.1 µM), for inactives: at the top dose activity, negative = inhibition, actives largely listed as inhibitors; 410,000 tested, 1.2% active; also: potency is read from the fitted curve at half-maximal effect; % is scaled to controls: 0 for no effect and ±100 for the full control effect; nearly all actives have a fitted effect of over 65% in size
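First, reporter cells (HEPG2 CAGA-GFP) rested 2 h at 37 degrees C. Next, compounds were pinned in and TGF-beta added to 500 pg/mL final. After 18 h, GFP was imaged per cell and summed per well.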
HepG2 tox = HepG2 cytotoxicity, counter-screen for TGF-b inhibitors | 410,000 tested, 0.76% active | Potency, µM (highest dose often 46.1 µM), inactives show top-dose activity change, negative = cytotoxicity, actives largely listed as cytotoxic | HepG2 CAGA-GFP viability, ATP luminescence, 18 h; also: potency is read from the fitted curve at half-maximal effect
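CellTiter-Glo luminescence gave cytotoxicity after 18 hours at 37 degrees C. The cells were HepG2 CAGA-GFP in 1% FBS DMEM, stimulated with 500 pg/mL TGF-beta after compound addition. %Activity was normalised to no-cell wells (complete cell-killing) and DMSO (no toxicity), and curves were fitted and classified.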
* hit, by the source's call. Rows were chosen to be rich in hits. Some 5.7% of all compounds tested hit in one or more screens of this group. Unless noted, calls follow the shape of the dose curve; as a rule, active = well fitted curve in the direction sought with a large enough effect; inconclusive = small, poorly fitted or top-dose-only effect, or another doubt; inactive = no such curve, though single readings can be large; an effect the other way counts as inactive or inconclusive.

Screening CCOC(=O)c1cccc(NC(=O)c2cc3cc4ccc(C)cc4nc3o2)c1 returned ATXN viability inactive, ATXN2 expr inh 1%, TGFb SMAD3 inh inconclusive and HepG2 tox -1%.
CCCOc1ccc(Cl)cc1/C=C1/C(=O)ON=C1C was read as IL-1B inflam inh 4, ATXN viability inactive, ATXN2 expr inh -17%, TGFb SMAD3 inh 0% and HepG2 tox 11%.
`O=C1c2cccc3cccc(c23)C(=O)N1CCN1CCN(CC(O)COc2ccccc2)CC1` (centres undefined) gave IL-1B inflam inh 2, ATXN viability inactive, ATXN2 expr inh -1%, TGFb SMAD3 inh 11% and HepG2 tox 1%.
Screening O=C(O)CSCC(=O)N1N=C2/C(=C/c3ccccc3)CCCC2C1c1ccccc1 (centres undefined) returned IL-1B inflam inh 2, ATXN viability inactive, ATXN2 expr inh 8%, TGFb SMAD3 inh -9% and HepG2 tox -5%.
NC1=NC[C@@H](Cc2ccc(O)cc2)N1CCc1cc(C(F)(F)F)cc(C(F)(F)F)c1 was read as IL-1B inflam inh inconclusive, ATXN viability inactive, ATXN2 expr inh 9%, TGFb SMAD3 inh 10% and HepG2 tox -11%.
Screening CCCn1c(C)cc(C(=O)COC(=O)c2cc(S(=O)(=O)NCC(C)C)c(Cl)cc2Cl)c1C returned IL-1B inflam inh -3, ATXN viability inactive, ATXN2 expr inh 9%, TGFb SMAD3 inh 0% and HepG2 tox -4%.
`COc1cc(OC)cc(-c2nnc(NC(=O)CCS(=O)(=O)c3ccccc3)o2)c1` gave IL-1B inflam inh -72*, ATXN viability inactive, ATXN2 expr inh 3%, TGFb SMAD3 inh -22% and HepG2 tox -7%.
For Cc1ccc(OCC(O)Cn2c3ccccc3c3ccccc32)cc1 (centres undefined) the results were IL-1B inflam inh -84*, ATXN viability inactive, ATXN2 expr inh -26%, TGFb SMAD3 inh inconclusive and HepG2 tox -114%.
Screening COCCCNC(=O)c1sc2nc3n(c(=O)c2c1C)CCC3 returned TGFb SMAD3 inh 5% and HepG2 tox -2%.
COc1ccc2cc3cc(C(=O)Nc4ccccc4N4CCN(C)CC4)oc3nc2c1 was read as IL-1B inflam inh -96*, ATXN2 expr inh inconclusive, TGFb SMAD3 inh -9% and HepG2 tox 10µM*.
Screening O=C(CSc1oc(-c2ccc(F)cc2)nc1S(=O)(=O)c1ccc(Cl)cc1)c1ccccc1 returned ATXN viability inactive, ATXN2 expr inh 0%, TGFb SMAD3 inh -19% and HepG2 tox -3%.
Screening CNc1oc(-c2cccs2)nc1S(=O)(=O)c1ccccc1 returned IL-1B inflam inh -21, ATXN viability inactive, ATXN2 expr inh 0%, TGFb SMAD3 inh -3% and HepG2 tox -25%.
c1ccc2c(c1)CC(N1CCCCC1)c1ccccc1S2 (centres undefined) was read as IL-1B inflam inh 0, ATXN viability inactive, ATXN2 expr inh -31%, TGFb SMAD3 inh 0% and HepG2 tox -49%.
`COc1cc(C(CCN2CCCCC2)c2c(OC)cc(OC)c3c(-c4ccccc4)cc(=O)oc23)cc(OC)c1OC` (centres undefined) gave IL-1B inflam inh inconclusive, ATXN viability 25µM*, ATXN2 expr inh inconclusive, TGFb SMAD3 inh inconclusive and HepG2 tox -80%.
For Brc1ccc(C2Nc3cccc4cccc(c34)N2)o1 the results were IL-1B inflam inh -77*, ATXN viability inactive, ATXN2 expr inh 0%, TGFb SMAD3 inh 3% and HepG2 tox -12%.
CCC(=O)c1ccc2c(c1)N(CCCN(C)C)c1ccccc1S2 was read as IL-1B inflam inh inconclusive, ATXN viability inconclusive, ATXN2 expr inh inconclusive, TGFb SMAD3 inh inconclusive and HepG2 tox 16µM*.
Screening FC(F)(F)c1ccnc(NCc2ccc(Cl)cc2)n1 returned IL-1B inflam inh -55*, ATXN viability inactive, ATXN2 expr inh -5%, TGFb SMAD3 inh inconclusive and HepG2 tox -22%.
For CCOc1ccccc1Nc1sc(C(=O)c2ccccc2)c(N)c1C(=O)NCCc1ccccc1 the results were ATXN viability inactive, ATXN2 expr inh 6%, TGFb SMAD3 inh -4% and HepG2 tox -3%.
Screening CCCCNC(=S)Nc1ccc(Cl)cc1 returned IL-1B inflam inh -9, ATXN viability inactive, ATXN2 expr inh 15%, TGFb SMAD3 inh 3% and HepG2 tox -8%.
Screening Cc1ccc(S(=O)(=O)Nc2ccc(SC(F)F)cc2)c(C)c1 returned IL-1B inflam inh inconclusive, ATXN viability inconclusive, ATXN2 expr inh -37%, TGFb SMAD3 inh 13µM* and HepG2 tox -72%.
Screening CCCCCCCCCCCC[n+]1ccc(/C=C/c2c[nH]c3ccccc23)c2ccccc21 returned TGFb SMAD3 inh inconclusive and HepG2 tox -58%.
COc1ccc(Cn2c(=O)[nH]c3cc(C(=O)Nc4ccc(N5CCN(C)CC5)cc4)ccc32)cc1 was read as IL-1B inflam inh -59*, ATXN viability inconclusive, ATXN2 expr inh -24%, TGFb SMAD3 inh inconclusive and HepG2 tox -30%.
For Cc1cccc(OCc2nc(CC(=O)Nc3ccc(C)c(C)c3)cs2)c1 the results were ATXN viability inactive, ATXN2 expr inh -2%, TGFb SMAD3 inh 11% and HepG2 tox 0%.
O=S(=O)(Nc1cccc2cccnc12)c1cccs1 was read as TGFb SMAD3 inh 2.2µM* and HepG2 tox -18%.
Screening O=c1c(N2CCCCC2)csc2ccc(F)cc12 returned ATXN viability inactive, ATXN2 expr inh 21%, TGFb SMAD3 inh 1% and HepG2 tox -3%.
Screening CCOC(=O)C1(Cc2cccc(OC)c2)CCN(Cc2cc(OC)ccc2OC)CC1 returned IL-1B inflam inh -67*, ATXN viability inactive, ATXN2 expr inh -13%, TGFb SMAD3 inh inconclusive and HepG2 tox -14%.
`CCN(c1ccc(C)cc1C)S(=O)(=O)c1nnc(NC(=O)CC(C)C)s1` gave TGFb SMAD3 inh 0% and HepG2 tox -21%.
Cc1cc(C)cc(NC(=O)N2CCN(C(=O)c3nsc4ccccc34)CC2)c1 was read as TGFb SMAD3 inh -21% and HepG2 tox -3%.
COc1cccc(/C=C2\SC(=S)N(CCCC(=O)N(CCO)c3ccccc3)C2=O)c1 was read as IL-1B inflam inh -56*, ATXN viability inconclusive, ATXN2 expr inh 22µM*, TGFb SMAD3 inh inconclusive and HepG2 tox -58%.
For COc1ccc(-c2ccc(SCc3ccccn3)nn2)cc1OC the results were IL-1B inflam inh -56*, ATXN viability inactive, ATXN2 expr inh 3%, TGFb SMAD3 inh 19% and HepG2 tox 1%.
`COc1cccc(C(=O)N(Cc2cc3cc4c(cc3nc2N(C)C)OCO4)CC2CCCO2)c1` (centres undefined) gave ATXN viability inactive.
Screening NC(=O)c1ccc(NC(=O)c2ccc(CN3CCOCC3)cc2)cc1 returned IL-1B inflam inh -11, ATXN viability inactive, ATXN2 expr inh 24%, TGFb SMAD3 inh -2% and HepG2 tox -1%.
